The text below walks through data of PubChem BioAssay (NCI).

Where “and” joins values, the source holds several entries; their conditions need not be identical. Equal entries are not always repeated. About 83,000 compounds went through this panel and 20% of them were active in at least one assay; those are over-represented in the sample as a whole.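 Method: cells in 96-well plates; compound added at one concentration; 48 h incubation; percent growth measured; values under 10 scored active.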 Unmarked numbers belong to inactive results. Calls of active or inactive are those of the source.

The first experiment deals with OVCAR-5 ovarian. Description: NCI-60 one-dose screen, 48 h (100 = growth as untreated, 0 = no growth, -100 = all killed). Conditions: 0.005 µM. The procedure:
Growth inhibition of the OVCAR-5 human tumor cell line is measured as a screen for anti-cancer activity. Cells are grown in 96 well plates and exposed to the test compound for 48 hours. Compounds are tested at a single concentration, which is 10^-5 M for most compounds. The reported endpoint is percent growth (GI% or GIPRCNT), where numbers from 0 - 100% represent growth inhibition, and numbers from -100% - 0 represent cell death. For example, a value of 40 represents 60% growth inhibition. A value of 0 means no net growth occurred over the course of the experiment. A value of -40 indicates 40% of cells at the beginning of the experiment died by the end of the experiment. A value of -100 means all cells are dead at the end of the experiment.
NCI-60 Human Tumor Cell Lines Screen was performed using the standard one-dose NCI protocol, which is described in more detail at https://dtp.cancer.gov/discovery_development/nci-60/default.htm.
Compounds with GIPRCNT values below 10 were considered active. Activity score was based on GIPRCNT using the following formula: […]
Score is 0 for GIPRCNT values of 100 or above, 50 for GIPRCNT values of 0, and 100 for GIPRCNT values of -100.
Turning to `CN(C)CCNc1ncc(F)c(-c2cnc3cc(-c4cnn(C)c4)ccn23)n1`, the growth is 99.7%.

The experiment is the same for the next values; noted with them: 10 µM.
Turning to `CC(=O)/C=C/c1ccc(N(CCO)Cc2ccc(C(C)(C)C)cc2)cc1`, the growth is 78.2%.

The experiment is the same for the next values; noted with them: 10 µM unless noted.
In the case of `CCN(CC)CC#CCOC(=O)[C@]1(C)CCC[C@]2(C)c3ccc(C(C)C)cc3CC[C@@H]12`, the growth is 93.5%.
In the case of `Clc1ccc(/C=N\N2CCCCCC2)cc1`, the growth was 87.8% and 95%.
Same read-out and setting: the figure for `Nc1ncc(-c2ccc3ncnc(N4CCc5ccc(Cl)cc54)c3c2)cc1C(F)(F)F` is 12.2%.
On to `N#Cc1c(-c2cccc(F)c2)cc(-c2cccnc2)[nH]c1=O`, for which the growth is 98.9%.
Turning to `Clc1ccc2c(c1)N(c1ncnc3ccc(-c4cnc5[nH]ccc5c4)cc13)CC2`, the growth was 39.1%.
Same read-out and setting: the figure for `CN(Cc1ccccc1)c1nc(Cl)c(C2CC(c3ccc(F)cc3)=NN2C=O)s1` (stereo not given) is 99.8%; for `Cn1ccnc1CN1CCSC(C(=O)Nc2ccccc2)C1` (stereo not given) it is 83.1%; for `NC1=CC(=O)c2cccnc2C1=O` it is -70.8% (active).
`Cc1n(Cc2ccc3ccccc3c2)c(Cl)c(Cl)[n+]1Cc1ccc2ccccc2c1`: the growth was 51.1%.
With `CCCCCCCC/C=C\CCCCCCCCOc1ccccc1CC(=O)NCC[N+]1(C)CCOCC1`, the growth was 42.7%.
Regarding `C=CCOc1ccc(/C=C2\SC(=S)N(CCc3ccc(O)cc3)C2=O)cc1`, the growth is 110%.
As to `COc1cccc(NC(=O)c2sc3nc(C)c(C(O)c4ccccc4)cc3c2N)c1` (stereo not given), the growth was 47.5%.
Still for that read-out and setting: the figure for `CN1Cn2c(ccc2C(F)(F)F)C(=O)CS1(=O)=O` is 96%.
Take `COc1ccc2c(c1)CCNC21C(=O)Nc2c(Br)cc(Br)cc21` (stereo not given): the growth was 91.3%.
Take `CCNC(=O)Oc1ccc(/C(=C(/C)Cc2ccc(OC)cc2)c2ccc(OCCN(CC)CC)cc2)cc1`: the growth is 89.9%.
As for `CC[C@H](C)[C@H](NC(=O)[C@H](CCCCN)NC(=O)[C@H](CCCCN)NC(=O)[C@@H](NC(=O)[C@@H](NC(=O)[C@@H](N)Cc1cnc[nH]1)[C@@H](C)CC)[C@@H](C)CC)C(=O)N[C@@H](CCCNC(=N)N)C(=O)N[C@H](C(=O)N[C@@H](Cc1c[nH]c2ccccc12)C(=O)N[C@@H](Cc1ccc(O)cc1)C(=O)N[C@@H](CCCNC(=N)N)C(=O)N[C@@H](CCCCN)C(=O)N[C@@H](C)C(=O)N[C@@H](Cc1c[nH]c2ccccc12)C(=O)N[C@@H](Cc1cnc[nH]1)C(=O)N[C@H](C(=O)N[C@@H](CC(C)C)C(=O)NCC(=O)N[C@@H](CCCCN)C(=O)N[C@H](C(N)=O)C(C)C)C(C)C)[C@@H](C)O`, the growth was 48.4%.
On to `CCOC(=O)c1ccc(Nc2ncnc3c2cnn3-c2cccc(F)c2)cc1`, for which the growth was 97.1%.
Same read-out and setting: with `COc1cc2c(cc1OCCCOC1=C=C=C(c3ccc4c(c3)c3cc(-c5ccc(OCCCOc6cc7c(cc6OC)C(=O)N6CCC[C@H]6C=N7)cc5)ccc3n4S(=O)(=O)c3ccc(C)cc3)C=C1)N=C[C@@H]1CCCN1C2=O` the figure was 113%; with `Cc1nc2cccc(NCCCCC(=O)NO)c2c(=O)n1-c1ccccc1`, 31.1%; with `CC1=CC=C(NC(=O)/C=C/c2ccccc2)CC1Nc1nccc(-c2cccnc2)n1` (stereo not given), 96.8%.
The same measure, in the same setting: with `Cc1c(O)c(O)cc2c3c(oc12)CC(c1ccc2c(c1)OCO2)CC3=O` (stereo not given) the figure was 113%; with `OCc1cc(CN2CCCCC2)c(O)c2ncccc12`, 59.1%.
With `O=Nc1ccc(NO)c2ccccc12`, the growth was 109% and 116%.
Turning to `CCOC(=O)c1nnn(Cc2cc(=O)oc3c2ccc2ccccc23)c1C`, the growth is 102%.
With `C[N+]1=C(/C=C\C=C\c2ccccc2)C(C)(C)c2ccccc21`, the growth is 45.1%.
Turning to `CC/C(=C(/c1ccc(Cl)cc1)c1ccc(OCCN2CCOCC2)cc1)c1ccccc1`, the growth was 100%.
The same measure, in the same setting: the figure for `CCN(CC)CCCN1C(=O)c2c(c(C)c3c(oc4cc(OC)ccc43)c2C)C1=O` is 85%; for `O=c1c2c([nH]c3ccccc13)CCCC2` it is 91.3% and 78.2%; for `CC(=O)c1c(C)nc(SCC(=O)Nc2ccc(Cl)cc2)n1-c1ccc(Cl)cc1` it is 99.1%.
`O=C(/C=C/c1ccccc1)c1cccs1`: the growth was 93.2% and 108%.
Consider `CC(C)(C)c1cc(C(C)(C)c2ccccc2)cc(Cc2cc(C(C)(C)c3ccccc3)cc(C(C)(C)C)c2O)c1O`, for which the growth was 91.8%.
With `C=C(C)[C@@H]1CC[C@]2(C)[C@H](CC(=O)N[C@H]3[C@@H]4C[C@](C)(C(=O)OC)CC[C@]4(C)CC[C@]32C)[C@@]1(C)CCC#N`, the growth is 91.6%.
On to `CC(=O)N1N=C(c2ccc(Nc3nc(Nc4ccc(F)cc4)nc(Nc4ccc(Cl)cc4)n3)cc2)CC1c1ccc(N(C)C)cc1` (stereo not given), for which the growth was 65.9%.
For the molecule `COc1ccc(N2CCN(S(=O)(=O)c3oc(-c4ccccc4)nc3C#N)CC2)cc1`, the growth was 95.2%.
Turning to `CCCCSc1ccc2nc(-c3ccc(OCCCN=C(N)N)cc3)cn2c1`, the growth is 73%.
As for `CN(C)C(=O)c1cc2cnc(Nc3ccc(-c4csc5c(=S)cc(N6CCOCC6)oc45)cc3)nc2n1C1CCCC1`, the growth is 17%.

The experiment is the same for the next values; noted with them: 30 µM.
Regarding `CN(C)CCNc1ncc(F)c(-c2cnc3cc(-c4cnn(C)c4)ccn23)n1`, the growth is 64.5%.

The same experiment, now with this note: 100 µM.
In the case of `CC(=O)/C=C/c1ccc(N(CCO)Cc2ccc(C(C)(C)C)cc2)cc1`, the growth is -98.5% (active).
